Measured values from PubChem BioAssay AID602391 (National Center for Advancing Translational Sciences (NCATS), 2012).
The list shows a part of the results. Results filed as inconclusive are left out. The source made the active and inactive calls. Calls follow the shape of the dose curve; as a rule, active = well fitted inhibition curve with a large enough effect; inconclusive = small, poorly fitted or top-dose-only effect; inactive = flat fitted curve, though single readings scatter.

Test: qHTS Assay for Inhibitors of Bacillus subtilis Sfp phosphopantetheinyl transferase (PPTase): SAR in hGST A1-1
Settings: hGST A1-1 enzyme activity counter-screen; series mostly up to 114 µM
Text: The covalent attachment of a phosphopantetheinyl (4'-PP) arm to a variety of synthases and other proteins is a key posttranslational protein modification. The 4'-PP is installed on the proteins post-translationally from coenzyme A (CoA) on a conserved serine residue by action of phosphopantetheinyl transferase (PPTase) enzymes. Phosphopantetheinylation is essential for synthase activity, and removal of the PPTase gene precludes natural product synthesis in microorganisms, or in the case of fatty acid biosynthesis, renders the organism unviable. PPTase enzymes belong to a distinct structural superfamily. Within bacteria, these enzymes are grouped into two classes based upon primary structure, the AcpS-Type and Sfp-Type PPTases. […]
In search of small molecule Sfp-PPTase inhibitors, a fluorescence quenching assay was developed for detection of Bacillus subtilis Sfp-PPTase enzymatic activity in a miniaturized high-throughput format. […]
This assay sought to assess the promiscuity of test articles with an unrelated target enzyme. The appropriate target for this work was determined to be human glutathione-S-transferase, an enzyme responsible for detoxifying modifying electrophilic xenobiotics to enhance their excretion. […]
With `Cc1cc(C)nc(NC(=S)N2CCN(c3ccc(Cl)cc3C(F)(F)F)CC2)c1` the outcome was “inactive”.
With `COc1ccnc(NC(=S)N2CCN(c3ncc(C(F)(F)F)cc3Cl)CC2)c1` the outcome was “inactive”.
